Screening results from PubChem.
A selection: hits, their analogues and other compounds. The true share with any hit is near 3.7%.
WRN inhibitor – WRN helicase (human) inhibition | Q14191 | WRN helicase unwinding, fluorescent forked duplex, kinetic | Potency, µM (highest dose often 114 µM), for the others: at the top dose activity change, negative = inhibition, most hits filed as inhibitors | actives 0.46% (n = 360,000); further: potency means the concentration at half of the fitted maximal effect; on the % scale 0 is the no-effect control and ±100 the full control effect; nearly all actives have a fitted effect of over 55% in size
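Primary qHTS, 1536-well format. 20 nM WRN + compound, 15 min RT; start with 100 nM forked fluorophore/quencher duplex, 2 mM ATP (final); kinetic read ex 525/em 598 nm.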
PI5P4Ka inh – PI5P4K alpha (human) kinase inhibition | P48426 | PI5P4Kalpha enzyme, ADP-Glo luminescence, 60 min; active compounds read low | max response, % | actives 1.2% (n = 330,000) | AID 652105; active means max response of -50% or lower; inconclusive means between -30% and -50%; inactive means -30% or higher; further: value at the top dose of about 77 µM; on the % scale 0 is the no-effect control and ±100 the full control effect
Target sequence (P48426 whole entry, looked up): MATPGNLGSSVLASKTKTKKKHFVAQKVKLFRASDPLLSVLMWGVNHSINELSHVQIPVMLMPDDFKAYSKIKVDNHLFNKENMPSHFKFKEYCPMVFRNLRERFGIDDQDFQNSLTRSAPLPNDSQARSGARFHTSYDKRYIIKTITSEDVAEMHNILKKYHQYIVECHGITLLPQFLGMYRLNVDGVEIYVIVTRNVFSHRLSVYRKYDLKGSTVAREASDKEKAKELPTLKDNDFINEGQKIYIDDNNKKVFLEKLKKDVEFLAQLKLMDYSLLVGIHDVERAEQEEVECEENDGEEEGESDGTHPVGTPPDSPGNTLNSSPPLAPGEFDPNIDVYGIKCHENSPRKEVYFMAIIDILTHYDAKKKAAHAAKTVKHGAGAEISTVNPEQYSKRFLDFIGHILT
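Reactions run in 0.038 M HEPES pH 7.4, 0.28 mM EGTA, 0.1% CHAPS and 5% DMSO, with PI5P4Kalpha, substrate, compound and 5 microM ATP final, one hour at room temperature. Readout is ADP-Glo luminescence.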
VDR inhibitor – vitamin D3 receptor (human) inhibition; P11473; VDR-SRC2-3 peptide fluorescence polarization, 2 h; Potency, µM, without a hit: max response, negative = inhibition, hits mostly inhibitors; actives 0.93% (n = 400,000); AID 504847; further: potency means the concentration at half of the fitted maximal effect; on the % scale 0 is the no-effect control and ±100 the full control effect
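Measured by FP: displacement of SRC2-3 coactivator peptide from VDR by library compounds, following a two-hour ambient incubation.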
TCR act – activates T cell receptor signaling; primary human leukocytes, anti-CD3, IL-2 HTRF, 48 h; Potency, µM (series often up to 9.22 µM), inactives show top-dose activation of IL-2 secretion, usual class: activators; 330,000 tested, under 10 active; further: % of control where 0% means no effect
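Using a-CD3 beads without co-stimulation, primary human leukocytes were exposed to compounds for 48 hr. An HTRF IL-2 kit measured the cytokine, with europium-to-d2 energy transfer producing emission at 665nm upon 320nm excitation.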
FEN1 inhibitor – inhibitors of human flap endonuclease 1. Recombinant FEN1 flap cleavage, fluorescence, 15 min. Potency, µM (series often up to 114 µM), without a hit: at the top dose activity change, negative = inhibition, actives largely listed as inhibitors. actives 0.35% (n = 390,000). P39748; further: potency means the concentration at half of the fitted maximal effect; on the % scale 0 is the no-effect control and ±100 the full control effect; nearly all actives have a fitted effect of over 65% in size
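Nuclease activity of 10 nM FEN1 was measured after 15 min of room-temperature exposure to titrated compounds, by adding 50 nM flap substrate and reading plates at 0 and 15 min.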
PLK1 PBD block – PLK1 (human) polo-box domain binding inhibition; actives 2.8% (n = 360,000); Potency, µM, inactives show max response, negative = inhibition, actives largely listed as inhibitors; Plk1 PBD binding of FITC phosphopeptide, fluorescence polarization; AID 720504; further: potency means the concentration at half of the fitted maximal effect; series mostly up to about 57 µM; on the % scale 0 is the no-effect control and ±100 the full control effect; nearly all actives have a fitted effect of over 65% in size
* hit, by the source's call; [ ] = dose if it differs, or a comment. Unless noted, the call rests on the fitted dose curve; in most records, active means well fitted curve in the direction sought with a large enough effect; inconclusive means small, poorly fitted or top-dose-only effect, or another doubt; inactive means no such curve, though single readings can be large; an effect the other way counts as inactive or inconclusive.

Screening O=C(COc1ccccc1-c1nc(-c2ccccc2)no1)Nc1cccc([N+](=O)[O-])c1 returned VDR inhibitor 4% and FEN1 inhibitor -15%.
`CCCCCCC[n+]1ccc(/C=C/c2c(C)[nH]c3ccccc23)c2ccccc21` gave FEN1 inhibitor 45µM*.
Screening Cc1ccc(S(=O)(=O)N2CCN(c3nc(-c4ccc(C)s4)nc4ccccc34)CC2)cc1 returned VDR inhibitor -12% and FEN1 inhibitor 5%.
For Brc1ccccc1-c1nnc(CSc2nncn2-c2ccccc2)o1 the results were WRN inhibitor -7%, PI5P4Ka inh inconclusive, VDR inhibitor -18%, FEN1 inhibitor -5% and PLK1 PBD block 27µM*.
Screening N/C(=N\OC(=O)c1ccc([N+](=O)[O-])cc1)c1cccnc1 returned WRN inhibitor 7%, PI5P4Ka inh 1, VDR inhibitor -24%, TCR act -1%[46.1 µM], FEN1 inhibitor 0% and PLK1 PBD block -7%.
`Cc1ccc(Cl)cc1Nc1nc2ccccc2n2c(C)nnc12` gave VDR inhibitor 14% and FEN1 inhibitor 1%.
COc1ccccc1CCNC(=O)C1CCC(=O)N(Cc2cccc(F)c2)C1 (configuration not stated) was read as WRN inhibitor -4%, PI5P4Ka inh 7, VDR inhibitor -19%, TCR act 5%, FEN1 inhibitor 2% and PLK1 PBD block 30µM*.
For COc1ccccc1N1CCN(C2CCCN(C(=O)c3cc(C)oc3C)C2)CC1 (configuration not stated) the results were WRN inhibitor -15%, PI5P4Ka inh 9, VDR inhibitor -13%, TCR act 8%, FEN1 inhibitor 21% and PLK1 PBD block -1%.
For COc1ccc(CNC(=O)CSc2nnc3c(n2)[nH]c2ccccc23)cc1 the results were WRN inhibitor -2%, PI5P4Ka inh -7, VDR inhibitor -1%, TCR act -16%, FEN1 inhibitor -4% and PLK1 PBD block -2%.
For CCc1ccccc1NC(=O)C(CC)Sc1ncnc2c1sc1ccccc12 (configuration not stated) the results were VDR inhibitor 1% and FEN1 inhibitor 5%.
For COC(=O)c1ccc(CN(c2ccc(C)cc2)S(=O)(=O)c2ccc3c(c2)OCCO3)o1 the results were WRN inhibitor -4%, PI5P4Ka inh inconclusive, VDR inhibitor -19%, TCR act -7%, FEN1 inhibitor -3% and PLK1 PBD block 3µM*.
COc1ccc(N2CCN(c3c4c(nc5nncn35)CCC4)CC2)cc1 was read as VDR inhibitor 13% and FEN1 inhibitor -9%.
For COc1cc(-c2cc(NC=O)c3ncc(-c4ccc(F)cc4)n3c2)cc(OC)c1OC the results were WRN inhibitor 56µM*, PI5P4Ka inh -16 and PLK1 PBD block inconclusive.
CC1=C(C(N)=O)C(c2ccccc2Br)n2ncnc2N1 (configuration not stated) was read as VDR inhibitor 9% and FEN1 inhibitor 0%.
Screening O=c1c2ccccc2nc(SCc2nnc(-c3ccccc3Br)o2)n1-c1ccccc1 returned WRN inhibitor -5%, VDR inhibitor -2%, TCR act -2%[46.1 µM], FEN1 inhibitor -16% and PLK1 PBD block -1%.
Screening COc1ccc(Cc2nnc(NC(=O)CSc3ccc(Cl)cc3)s2)cc1OC returned TCR act -5%[46.1 µM].
For O=C(/C=C/c1ccc(Br)cc1)c1ccc(NC(=O)c2ccco2)cc1 the results were WRN inhibitor -7%, PI5P4Ka inh -19, VDR inhibitor 2%, TCR act 2%[46.1 µM], FEN1 inhibitor -14% and PLK1 PBD block -6%.
`O=C(N/N=C/c1cccc(F)c1)c1cc(-c2ccco2)nc2ccccc12` gave WRN inhibitor 56µM*, PI5P4Ka inh -88*, VDR inhibitor -6%, TCR act -1%, FEN1 inhibitor inconclusive and PLK1 PBD block 11µM*.
Screening CCOC(=O)c1cc(CC)sc1NC(=O)c1cc(OCC)c(OCC)c(OCC)c1 returned WRN inhibitor 2%, VDR inhibitor inconclusive, TCR act -7%, FEN1 inhibitor -3% and PLK1 PBD block 27µM*.
`NS(=O)(=O)c1ccc(NS(=O)(=O)c2ccc(C3CNC(=O)C3)cc2)cc1` (configuration not stated) gave WRN inhibitor 7%, PI5P4Ka inh 7, VDR inhibitor inconclusive, TCR act 0%, FEN1 inhibitor 3% and PLK1 PBD block 30µM*.
For Cc1sc2ncn(CC(=O)N3CCN(c4ccc(F)cc4)CC3)c(=O)c2c1S(=O)(=O)N1CCCCC1 the results were VDR inhibitor -7% and FEN1 inhibitor -4%.
`COc1cc(/C=N/O)ccc1OCc1ccccc1Cl` gave WRN inhibitor -7%, PI5P4Ka inh 16, VDR inhibitor 9%, TCR act -2%, FEN1 inhibitor -4% and PLK1 PBD block -16%.
COc1cccc(/C=C/c2ccccn2)c1O was read as WRN inhibitor -2%, PI5P4Ka inh 3, VDR inhibitor -27%, TCR act -2%, FEN1 inhibitor -6% and PLK1 PBD block 27µM*.
`CC(=O)O[C@@H]1C(CO[Si](C)(C)C(C)(C)C)=C(Br)C(=O)[C@@H]2O[C@]12C` gave VDR inhibitor 25µM*.
Screening CCN(CC)S(=O)(=O)c1ccc(-c2cn3cc(Cl)ccc3n2)cc1 returned WRN inhibitor -8%, PI5P4Ka inh -15, VDR inhibitor -21%, TCR act 3%, FEN1 inhibitor 13% and PLK1 PBD block 12µM*.
`COC(=O)c1c(C)nc(C)c(C(=O)OC)c1-c1ccc(OC)c(OC)c1` gave WRN inhibitor 6%, PI5P4Ka inh 2, VDR inhibitor -3%, TCR act -5%, FEN1 inhibitor -13% and PLK1 PBD block -19%.
COc1ccc2oc(=O)c(C(=O)N3CCN(c4ccc(C)cc4)CC3)cc2c1 was read as VDR inhibitor -9% and FEN1 inhibitor 0%.
Screening C#CCN(C[C@@H]1[C@@H](OC(=O)NC2CC2)[C@@H](OC(=O)NC2CC2)CN(C(=O)OC(C)C)N1C(=O)OC(C)C)S(=O)(=O)c1ccc(C)cc1 returned WRN inhibitor -3%, PI5P4Ka inh 0 and PLK1 PBD block 21µM*.
`CC(C)C(C(=O)NCC1CCCO1)N(Cc1ccco1)C(=O)CNS(=O)(=O)c1ccccc1` (configuration not stated) gave WRN inhibitor 0%, PI5P4Ka inh -6, VDR inhibitor -3%, TCR act 1%, FEN1 inhibitor 8% and PLK1 PBD block -4%.
Cc1nc(NC(=O)c2ccccc2)sc1-c1cc(C(=O)N2CCOCC2)nn1CCO was read as WRN inhibitor 5%, PI5P4Ka inh 2 and PLK1 PBD block -7%.
`NS(=O)(=O)c1cccc(NC(=O)CCSc2ccc(Cl)cc2)c1` gave WRN inhibitor inconclusive, PI5P4Ka inh -10, VDR inhibitor inconclusive, TCR act 5%[46.1 µM], FEN1 inhibitor -12% and PLK1 PBD block 12µM*.
